{
  "source": "PubChem BioAssay AID485297",
  "about": "(National Center for Advancing Translational Sciences (NCATS), 2010)",
  "note": "Among all 320,000 compounds or so, about 9,100 (2.8%) were called active. About 3% were inconclusive and are not listed. The full list was thinned out, with actives kept by preference. Unmarked numbers belong to inactive results. Calls come from the whole dose curve; as a rule, active = well fitted activation curve with a large enough effect; inconclusive = small, poorly fitted or top-dose-only effect; inactive = no such curve, though single readings can be large or run the other way. Potency is the fitted concentration of half-maximal effect.",
  "data": [
    {"test": "qHTS Assay for Rab9 Promoter Activators; note: nearly all actives have a fitted effect of over 60% in size; for activation, negative = inhibition: % of control where 0% means no effect", "conditions": "Huh7 Rab9 promoter-luciferase reporter, luminescence, 24 h; series mostly up to 9.22 µM; activation, negative = inhibition: at the top concentration", "source_text": "NIH Chemical Genomics Center [NCGC] NIH Molecular Libraries Probe Production centers Network [MLPCN] MLPCN Grant: MH089537-01 Assay Submitter (PI): Yiannis A. Ioannou NCGC Assay Overview: Niemann Pick Type C (NPC) is a rare neurodegenerative lipidosis that is characterized by lipid storage in the endosomal/lysosomal system. Treatment modalities for this devastating disease are currently non-existent due to the severe obstacles associated with accessing the central nervous system with proteins or genes (Ioannou, 2000). We have developed a new paradigm, termed \"Orphan Receptor Bypass Therapy\" (ORByT), to address these disorders. This paradigm posits the existence of endogenous \"suppressor\" proteins whose expression can dramatically improve LSD pathogenesis. The goal is the identification/discovery of small chemical compounds that can modulate the expression of these proteins and provide a new treatment modality for these devastating disorders. One such protein whose overexpression reverses aspects of the NPC phenotype is Rab9. We have developed and optimized a cell based luciferase reporter assay in 1536 well format for the identification of up-regulators of the Rab9 promoter.\nThe Rab9 promoter is cloned in front of the luciferase reporter gene, therefore […] promoter activation results in luciferase expression. Frozen stock of the Rab9 promoter transfected Huh7 cells were obtained from the laboratory of Dr. Yiannis Ioannou (The Mount Sinai School of Medicine, New York, NY). Cells were propagated and maintained at NCGC in medium containing RPMI-1640 supplemented with 10% FBS, 2mM L-glutamine, and 50ug/ml penicillin/streptomycin. Cells were harvested in and plated for assays in OP-MEM I reduced-serum medium supplemented with 10% FBS. The Amplite luciferase reporter gene assay kit was purchased from ABD Bioquest and prepared/stored according to manufacturers recommendations. qHTS Assay Setup: 1.Dispensed 5ul of Huh7 cells stably expressing Rab9-luciferase at a density of 1500 cells per well 1536-well plates. 2.Incubate cells at 37C, 5% CO2, and 95% humidity for 2 hours. 3.Transferred 23nl per well of compound in DMSO solution. 4.Incubated at 37C, 5% CO2, and 95% humidity for 24 hours. 5.Dispensed 3ul per well of Amplite reagent(ABD Bioquest) per well. 6.Incubate at ambient for 10 minutes. 7.Read using the luminescence protocol on the ViewLux plate reader (Perkin Elmer).", "units": {"activation, negative = inhibition": "%"}, "values": [
      {"smiles": "CC(NCC(=O)Nc1ccccc1C(=O)NC1CC1)c1ccccc1Cl", "note": "(configuration not stated)", "activation, negative = inhibition": -1.93},
      {"smiles": "O=C(Nc1cccc(NC(=O)c2ccc(Br)cc2)c1)c1ccccc1", "activation, negative = inhibition": -4.51},
      {"smiles": "O=C(Nc1ccccc1)c1ccccc1NC(=O)C(F)(F)F", "activation, negative = inhibition": 28.5},
      {"smiles": "O=c1c2cc(-c3ccccc3)sc2nc2n1N=C(c1cccs1)CS2", "Potency": "1120 nM (active)"},
      {"smiles": "O=C(Nc1ccccc1N1CCOCC1)c1ccncc1", "activation, negative = inhibition": -3.82},
      {"smiles": "COc1ccc(/C=N/Nc2nc3ccccc3c(=O)[nH]2)cc1", "Potency": "1580 nM (active)"},
      {"smiles": "O=S(=O)(NCCc1ccccn1)c1cc(Cl)cc(Cl)c1O", "activation, negative = inhibition": 7.45},
      {"smiles": "COc1ccc(-c2cc(C(=O)NCCCn3ccnc3)no2)cc1", "activation, negative = inhibition": 0.776},
      {"smiles": "Cc1ccccc1NC(=O)Cc1nc(COC(=O)c2ccc(C(F)(F)F)cc2)cs1", "activation, negative = inhibition": 1.76},
      {"smiles": "Cc1cc(C)nc(NC(=O)/C=C/c2ccc(Cl)cc2)n1", "activation, negative = inhibition": 15.4},
      {"smiles": "Cc1cccc(C)c1NC(=O)CN(C)C(=O)CCC(=O)c1ccccc1", "activation, negative = inhibition": 1.5},
      {"smiles": "NS(=O)(=O)c1ccc2nc(NC(=O)C3=COCCO3)sc2c1", "Potency": "1120 nM (active)"},
      {"smiles": "CC(C)(C)OC(=O)NCCCCCNC(=O)c1nc[nH]c1C(=O)NCc1ccccc1", "activation, negative = inhibition": -5.73},
      {"smiles": "Cc1nc2ccccc2cc1C(=O)N/N=C/c1ccc([N+](=O)[O-])cc1", "activation, negative = inhibition": -2.69},
      {"smiles": "O=C(CN1CCCCC1)Nc1ccccc1C(=O)NC1CC1", "activation, negative = inhibition": -5.28},
      {"smiles": "COc1ccc(-c2noc(-c3cccc(OC)c3OC)n2)cc1OC", "Potency": "2240 nM (active)"},
      {"smiles": "O=[N+]([O-])c1cc(S(=O)(=O)NCCc2ccccn2)ccc1Cl", "activation, negative = inhibition": 1.61},
      {"smiles": "O=C(CNC(=O)c1cccs1)N/N=C/c1cccc(Br)c1", "activation, negative = inhibition": 3.62},
      {"smiles": "COc1ccccc1CNC(=O)CCCN1C(=O)NC2(CCCC2)C1=O", "activation, negative = inhibition": -12.7},
      {"smiles": "CCOC(=O)c1c(NC(=S)NC(=O)/C=C/c2cccs2)sc(C)c1C", "activation, negative = inhibition": 2.48},
      {"smiles": "Cc1nn(Cc2ccccc2)c(C)c1C(=O)N1CCN(CC(=O)Nc2ccccc2Cl)CC1", "activation, negative = inhibition": -0.872},
      {"smiles": "Cc1ccc(NC(=O)CN(C)C(=O)COC(=O)c2nccnc2N)cc1", "activation, negative = inhibition": -6.5},
      {"smiles": "C[C@H](NC(=O)c1ccccc1Cl)C(=O)OCC(=O)N1CCN(c2ccccc2)CC1", "activation, negative = inhibition": 2.66},
      {"smiles": "CC(=O)NS(=O)(=O)c1ccc(NC(=O)C2C3C=CC(C3)C2C(=O)O)cc1", "note": "(configuration not stated)", "activation, negative = inhibition": -3.05},
      {"smiles": "O=C(NCC1CCCO1)c1cc2c(s1)CCCC2", "note": "(configuration not stated)", "Potency": "2510 nM (active)"},
      {"smiles": "Cc1ccc(CNC(=O)c2cccc3c2C(=O)c2ccc(N4CCC(C)CC4)cc2S3(=O)=O)cc1", "activation, negative = inhibition": 15.8},
      {"smiles": "CCc1ccc(Nc2nnc(SCC(=O)c3ccc4c(c3)NC(=O)CO4)s2)cc1", "activation, negative = inhibition": -30.9},
      {"smiles": "CN(Cc1ccccc1)C(=O)COc1ccccc1", "Potency": "2240 nM (active)"},
      {"smiles": "C/C(=N\\NC(=O)c1nc(C)cc(C)n1)c1ccccc1", "Potency": "1780 nM (active)"},
      {"smiles": "COc1ccc([C@H]2CC(=O)C=C(c3ccc(C)cc3)C2)cc1", "activation, negative = inhibition": -4.22},
      {"smiles": "Cc1cc(C(=O)Nc2ccc(C)c(S(=O)(=O)N3CCOCC3)c2)c2ccccc2n1", "activation, negative = inhibition": -0.945},
      {"smiles": "O=C(Nc1cccc(F)c1)NC1CCCCCCC1", "Potency": "3550 nM (active)"},
      {"smiles": "NC(=O)C1CCN(C(=O)c2ccc(F)c(S(=O)(=O)N3CCOCC3)c2)CC1", "activation, negative = inhibition": 0.968},
      {"smiles": "O=C(N/N=C/c1c(Cl)[nH]c2ccccc12)c1sc2ccccc2c1Cl", "activation, negative = inhibition": -0.784},
      {"smiles": "CCCOC1CCCN(C(=O)c2cc(COc3cncc(Cl)c3)on2)C1", "note": "(configuration not stated)", "Potency": "1410 nM (active)"},
      {"smiles": "CN(C)/C=C(/C(=O)c1ccc(Cl)c(Cl)c1)c1nnnn1-c1ccccc1", "activation, negative = inhibition": -1.69},
      {"smiles": "CCCCC[C@H]1CN(C2CCCCC2)C(=O)[C@@H]1CC(=O)NCc1ccc(OC)cc1", "activation, negative = inhibition": -4.04},
      {"smiles": "COc1ccc(OC)c(S(=O)(=O)Nc2c(C)nn(C)c2C)c1", "activation, negative = inhibition": -1.82},
      {"smiles": "Brc1ccc(-c2noc(-c3ccccc3)n2)o1", "Potency": "1260 nM (active)"},
      {"smiles": "O=C(CNC(=O)c1ccccc1Br)NCCSc1ccc(Br)cc1", "activation, negative = inhibition": -4.71},
      {"smiles": "CCOC(=O)CSc1nnc(-c2ccc([N+](=O)[O-])cc2)o1", "activation, negative = inhibition": -5.1},
      {"smiles": "CC(C)C(=O)NCc1cc(-c2ccc(Cl)cc2)no1", "activation, negative = inhibition": 2.91},
      {"smiles": "O=C(Nc1cc(C(F)(F)F)ccc1Cl)c1cc2nc3c(c(C(F)(F)F)n2n1)CCCC3", "Potency": "1780 nM (active)"},
      {"smiles": "COc1ccc(OC)c(/C=C/C(=O)OCC(=O)Nc2ccc3c(c2)OCCO3)c1", "activation, negative = inhibition": 8.75},
      {"smiles": "C[C@@H](NC(=O)c1nc[nH]c1C(=O)N1CCN(C(=O)OC(C)(C)C)CC1)c1ccccc1", "activation, negative = inhibition": -3.53},
      {"smiles": "N#Cc1nc(-c2cccc3ccccc23)oc1N", "activation, negative = inhibition": -15.2},
      {"smiles": "CN(CC(=O)NCCc1ccc(F)cc1)CC(=O)Nc1ccc(F)c(F)c1F", "activation, negative = inhibition": -3.52},
      {"smiles": "O=C(NCC(=O)N1CCN(c2ccccc2F)CC1)c1cccs1", "activation, negative = inhibition": 29.4},
      {"smiles": "O=C(COc1ccc2oc3c(c2c1)CCCC3)Nc1ccccn1", "Potency": "1580 nM (active)"},
      {"smiles": "C/C(=N\\NC(=S)Nc1ccc(C)cc1)c1cc2ccccc2o1", "activation, negative = inhibition": -2.42},
      {"smiles": "CN(CC(=O)Nc1c(Cl)cccc1Cl)C(=O)CC1OC(=O)c2ccccc21", "note": "(configuration not stated)", "activation, negative = inhibition": -4.49},
      {"smiles": "CCCCNC(=O)C(=O)c1ccccc1NC(C)=O", "activation, negative = inhibition": 5.62},
      {"smiles": "CS(=O)(=O)N1CCN(c2cccc(Cl)n2)CC1", "activation, negative = inhibition": -4.47},
      {"smiles": "O=C(NCC1CCC(C(=O)O)CC1)OCc1ccccc1", "note": "(configuration not stated)", "activation, negative = inhibition": -5.42},
      {"smiles": "CC(=O)Nc1ccc(S(=O)(=O)N2CCN(S(=O)(=O)c3cccs3)CC2)cc1", "activation, negative = inhibition": -6.37},
      {"smiles": "CN1CCN(S(=O)(=O)c2ccc(NC(=S)NC(=O)C3CC3)cc2)CC1", "activation, negative = inhibition": 2.23},
      {"smiles": "COc1ccc(CNC(=O)c2ccc(NS(=O)(=O)c3ccc4[nH]c(=O)[nH]c4c3)cc2)cc1OC", "activation, negative = inhibition": 0.821},
      {"smiles": "Nc1ccc2nn(-c3ccc(Cl)cc3)nc2c1", "Potency": "224 nM (active)"},
      {"smiles": "CCCc1cc(-c2nc(-c3ccc(C)cc3)cs2)ccn1", "activation, negative = inhibition": -0.323},
      {"smiles": "COc1ccc(C(=O)Nc2ccc3c(c2)OCO3)cc1OC", "Potency": "4470 nM (active)"},
      {"smiles": "Cc1ccc(C)c(NC(=O)CSc2nc3c(oc4ccccc43)c(=O)n2-c2ccccc2)c1", "activation, negative = inhibition": 1.35},
      {"smiles": "O=Cc1ccc(Oc2cccc(C(F)(F)F)c2)nc1", "activation, negative = inhibition": -3.19},
      {"smiles": "O=C(CSc1nnc(CN2CCCC2)n1-c1ccc(F)cc1)c1ccc2c(c1)OCO2", "activation, negative = inhibition": -4.68},
      {"smiles": "CC1CCCC(NC(=O)c2cc(S(=O)(=O)N3CCCCC3)ccc2Cl)C1C", "note": "(configuration not stated)", "activation, negative = inhibition": -10.7},
      {"smiles": "Cc1ccc(C(=O)/C=C/Nc2ccc(S(=O)(=O)Nc3onc(C)c3C)cc2)cc1", "activation, negative = inhibition": 2.91},
      {"smiles": "CC(NC(=O)c1ccc(S(=O)(=O)Nc2ccccc2)cc1)c1ccc(S(N)(=O)=O)cc1", "note": "(configuration not stated)", "activation, negative = inhibition": 4.87},
      {"smiles": "CCc1ccccc1OCC(=O)Nc1ccc(C)c(S(=O)(=O)N2CCCCCC2)c1", "activation, negative = inhibition": 0.199},
      {"smiles": "COc1ccccc1C(=O)Nc1ccc(C)c(S(=O)(=O)N2CCCCC2)c1", "activation, negative = inhibition": -2.68},
      {"smiles": "Cc1cc(O)c(NC(=O)c2ccc(C)c([N+](=O)[O-])c2)cc1C", "Potency": "2820 nM (active)"},
      {"smiles": "CCOc1ccc(S(=O)(=O)N2CCCCC2)cc1NC(=O)CN1CCCC1c1cccs1", "note": "(configuration not stated)", "activation, negative = inhibition": -24.3},
      {"smiles": "CCN(CC(=O)Nc1ccc(OC)cc1)C(=O)c1ccc(=O)n(Cc2ccccc2)n1", "activation, negative = inhibition": 1.5},
      {"smiles": "Cn1c(CN2CCOCC2)nc2cc(NC(=O)c3ccc(Cl)cc3)ccc21", "activation, negative = inhibition": -19.2}
    ]}
  ]
}
